DT40 TDP1 no CPT = qHTS for Inhibitors of human tyrosyl-DNA phosphodiesterase 1 (TDP1): qHTS in cells in absence of CPT. DT40 Tdp1-/- hTDP1 cells, no CPT, ATP luminescence, 48 h. AID 686978, 2013. 420,000 tested, 15% active. Potency, µM (top dose mostly 46.2 µM), for inactives: top-dose activity change, negative = growth inhibition, usual class: inhibitors; further: on the % scale 0 is the no-effect control and ±100 the full control effect; nearly all actives have a fitted effect of over 55% in size
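DT40 Tdp1-/-;hTDP1 cells, no CPT (DMSO vehicle only), 400 cells/well; compounds pin-transferred; ≥48 hr, 37 °C; CellTiter-Glo 30 min RT dark, luminescence read.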
TDP1 block = blocks human tyrosyl-DNA phosphodiesterase 1 | recombinant TDP1, AlphaScreen DNA substrate cleavage | Potency, µM (doses to about 130 µM), inactives show at the highest dose activity change, negative = inhibition, usual class: inhibitors | 350,000 tested, 0.28% active | AID 485290; further: on the % scale 0 is the no-effect control and ±100 the full control effect; nearly all actives have a fitted effect of over 40% in size
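Recombinant E. coli-expressed Tdp1 (1 nM) preincubated with compound 15 min at RT, then 5'-biotin/3'-phosphotyrosine-FITC DNA substrate (15 nM) added for 5 min. AlphaScreen beads (10 ug/ml) added, 10 min RT; tyrosine-FITC cleavage read as signal loss.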
ClpP mod = qHTS Assay for Activators of ClpP | ATP-dependent Clp protease proteolytic subunit (Bacillus subtilis (strain 168)), P80244 | purified B. subtilis ClpP, FRET peptide cleavage, 20 min | Potency, µM (highest dose often 57.5 µM), for the others: top-dose activity change, negative = active | 340,000 tested, 1.9% active | AID 651965, 2013; active means well fitted falling curve with a large enough effect; inconclusive means small, poorly fitted or top-dose-only effect; inactive means no such curve, though single readings can be large or run the other way; further: the source files actives as falling curves though it sought activators and does not explain the sign; nearly all actives have a fitted effect of over 65% in size
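ClpP 10 microg/mL final, pH 8 Tris/KCl buffer with BSA, glycerol, Tween-20; compound pinned in; FRET-FV substrate; RT 20 min; Ex320/Em430; ΔFRET vs ADEP 5.8 microM, DMSO, no enzyme.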
DT40 TDP1 CPT = growth inhibition of DT40 Tdp1-/-;hTDP1 cells with camptothecin (screen for TDP1 inhibitors); Potency, µM (titrated, usually from 46.2 µM), for inactives: at the highest dose activity change, negative = growth inhibition, actives largely listed as inhibitors; 420,000 tested, 12% active; AID 686979; chicken DT40 Tdp1-/-;hTDP1 cells + 20 nM CPT, ATP luminescence, 48 h; further: on the % scale 0 is the no-effect control and ±100 the full control effect; nearly all actives have a fitted effect of over 55% in size
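Cell growth measured by CellTiter-Glo luminescence after a minimum 48 h, 37 C compound exposure with 20 nM CPT in Tdp1-knockout DT40 cells stably expressing hTDP1, seeded 400/well; qHTS titration format.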
Starred values were filed as active, the others as inactive; u = inconclusive; x = no result given; [ ] = dose if it differs, or a comment. Hits are enriched below; roughly 17% of the tested compounds scored in any of these assays. Unless noted, the call rests on the fitted dose curve; in most records, active means well fitted curve in the direction sought with a large enough effect; inconclusive means small, poorly fitted or top-dose-only effect, or another doubt; inactive means no such curve, though single readings can be large; an effect the other way counts as inactive or inconclusive. Potency means the concentration at half of the fitted maximal effect.

SMILES	DT40 TDP1 no CPT	TDP1 block	ClpP mod	DT40 TDP1 CPT
CCc1ccccc1NC(=O)C1CCCN(c2ncnc3onc(-c4ccc(F)cc4)c23)C1 (configuration not stated)	u	1%	2%	u
Cc1cc(C(=O)N2CCCC(C(=O)c3ccc(Oc4ccccc4)cc3)C2)n[nH]1 (configuration not stated)	13µM*	x	2%	21µM*
O=C(C[n+]1ccccc1Br)c1ccc(F)cc1	u	x	-4%	u
O=C(c1cc(COc2ccc3ncccc3c2)on1)N1CCC(O)CC1	8.2µM*	6%	x	16µM*
COC(=O)CNc1cc(S(=O)(=O)N2CCCCC2)ccc1Oc1ccc(C(=O)OC)cc1	u	12%[0.0935 µM]	x	u
CN1CC[C@H](CN2c3ccccc3Sc3ccccc32)C1	13µM*	6%	-4%	u
COc1cc(OC)c(NC(=O)c2ccccc2F)cc1Cl	-21%	0%	18%	-11%
O=C(C1CCC(=O)N(C2CCCCCC2)C1)N1CCN(c2ccccc2Cl)CC1 (configuration not stated)	21µM*	3%	1%	u
Cc1c(C(=O)N/N=C/c2cccs2)nc2ccccn12	u	3%	-3%	-5%
Cc1ccc(NC(=O)CN2C(=O)NC(C)(C3CC3)C2=O)cc1S(=O)(=O)N1CCCCC1 (configuration not stated)	-27%	2%	-1%	u
CC(=O)Nc1cc(-c2ccccc2)nn1Cc1ccc(Cl)cc1	1%	6%	-1%	-18%
COc1ccc2cc(CNC3CCS(=O)(=O)C3)c(-c3ccc(OC)c(OC)c3)nc2c1 (configuration not stated)	-4%	x	x	4%[9.04 µM]
CN(c1ccccc1)S(=O)(=O)c1cccc(C(=O)NCCc2c[nH]c3ccccc23)c1	u	x	-5%	15µM*
O=C(CC1Sc2ccccc2NC1=O)NCc1ccc(Cl)cc1 (configuration not stated)	-10%	4%	x	3%
O=C(NCCCNc1ccc(C(F)(F)F)cc1[N+](=O)[O-])c1ccc(F)cc1	23µM*	5%	1%	16µM*
O=C(Nc1ccc(Cl)cc1)C1=Cc2cc(Cl)ccc2OC1	26µM*	0%	-5%	18µM*
COc1cc(OC)c2c(c1C(CCN1CCCC(C)C1)c1ccc(N(C)C)cc1)OC(=O)CC2c1ccc(N(C)C)cc1 (configuration not stated)	x	27%	x	x
Cc1ccc2nc(-c3ccc(NC(=O)Cc4cccs4)cc3)[nH]c2c1	u	1%	u	23µM*
COc1ccc(C(=O)N/N=C/c2ccc(OC)c(CN3CCCc4ccccc43)c2)cc1	u	5%	-1%	-24%
c1ccc(CNCCCn2cnc3c(OCc4ccccc4)ncnc32)cc1	23µM*	x	-3%	29µM*
CCn1c(-c2cccnc2Cl)nc2cc(Cl)c(Cl)cc21	u	4%	-17%	18µM*
Cc1cc(C)c([N+](=O)[O-])cc1NC(=O)CCSc1ccccc1Cl	15µM*	0%	-1%	u
CCC(=O)N1CCc2cc(Br)cc(S(=O)(=O)NCCc3ccccc3Cl)c21	21µM*	3%	1%	16µM*
Cc1ccc(CN2C(=O)C3CCCN3c3ccc(S(=O)(=O)N4CCOCC4)cc32)cc1 (configuration not stated)	x	4%	x	x
CCOC(=O)C1(S(=O)(=O)c2ccccc2)CCN(Cc2ccc(Cl)cc2)CC1	u	5%	-4%	u
CC(=O)c1ccc(OCCCC(=O)Nc2ccc(C)c(S(=O)(=O)N3CCCCC3)c2)cc1	u	0%	x	u
O=C(Nc1ccccc1N1CCN(C(=O)c2ccc(Cl)cc2)CC1)c1cccc(F)c1	u	0%	-6%	u
CO[C@@]12[C@@H]3N[C@@H]3CN1C1=C(C(=O)C(N)=C(C)C1=O)[C@@H]2COC(N)=O	0.1µM*	x	-18%	0.12µM*
COc1ccc(C(=O)C2CCCN(Cc3cnc(N4CCOCC4)s3)C2)c(OC)c1 (configuration not stated)	16µM*	-4%	x	-17%
Cc1nc2sc(C(c3ccco3)N3CCN(C(c4ccccc4)c4ccccc4)CC3)c(O)n2n1 (configuration not stated)	18µM*	-7%	0%	u

Assay outcomes (PubChem)
